The full data set covers some 7,900 targets. This sample favours those with a hit. About 0.6% of all pairs of compound and target were hits. A number with no mark means an inactive call.
Experiments:
Test in all cases: log2 fold change, soluble protein after heating vs DMSO (PISA); higher = thermal stabilisation; K562 cells, 10 uM, 30 min; active = over 0.2 and 3.5 SD of the protein, either way, in both replicates (recomputed)
[1] = compound: CS(=O)(=O)c1ccc(-c2cnc(N)c(C(=O)Nc3ccccc3)n2)cc1
How it was run: (§1)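 K562 cells at 2×10^6 cells/mL were given 10 μM compound for 30 min. Aliquots then went through 3 min of heating across 48°C-58°C, were pooled, and were extracted in PBS with 0.5% NP-40 at 4°C, and the supernatant after 21,000xg for 90 min was quantified by TMTpro 16plex LC-MS/MS with channel sums equalised. Thermal stability relative to control samples, from duplicates, is given as log2 fold change.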

crizotinib = compound: C[C@@H](Oc1cc(-c2cnn(C3CCNCC3)c2)cnc1N)c1c(Cl)ccc(F)c1Cl [crizotinib]
How it was run: as §1

[2] = compound: C[C@@H]1COCCN1C2=NC(=NC(=C2)C3(CC3)S(=O)(=O)C)C4=C5C=CNC5=CC=C4
How it was run: as §1

[3] = compound: C[C@H](C1=CC=C(C=C1)C(=O)NC2=C3C=CNC3=NC=C2)N
How it was run: as §1

duvelisib = compound: C[C@H](Nc1ncnc2nc[nH]c12)c1cc2cccc(Cl)c2c(=O)n1-c1ccccc1 [duvelisib]
How it was run: as §1

gandotinib = compound: Cc1cc(Nc2cc(CN3CCOCC3)c3nc(C)c(Cc4ccc(Cl)cc4F)n3n2)n[nH]1 [gandotinib]
How it was run: as §1

tozasertib = compound: Cc1cc(Nc2cc(N3CCN(C)CC3)nc(Sc3ccc(NC(=O)C4CC4)cc3)n2)n[nH]1 [tozasertib]
How it was run: as §1

[4] = compound: Cc1cc(SCc2sc(-c3ccc(C(F)(F)F)cc3)nc2C)ccc1OCC(=O)O
How it was run: as §1

doramapimod = compound: Cc1ccc(-n2nc(C(C)(C)C)cc2NC(=O)Nc2ccc(OCCN3CCOCC3)c3ccccc23)cc1 [doramapimod]
How it was run: as §1

ispinesib = compound: Cc1ccc(C(=O)N(CCCN)[C@@H](c2nc3cc(Cl)ccc3c(=O)n2Cc2ccccc2)C(C)C)cc1 [ispinesib]
How it was run: as §1

bafetinib = compound: Cc1ccc(NC(=O)c2ccc(CN3CC[C@H](N(C)C)C3)c(C(F)(F)F)c2)cc1Nc1nccc(-c2cncnc2)n1 [bafetinib]
How it was run: as §1

[5] = compound: Cc1cccc(CC(=O)N2CCc3c2ccc(-c2cn(C)c4ncnc(N)c24)c3F)n1
How it was run: as §1

nilotinib = compound: Cc1cn(-c2cc(NC(=O)c3ccc(C)c(Nc4nccc(-c5cccnc5)n4)c3)cc(C(F)(F)F)c2)cn1 [nilotinib]
How it was run: as §1

[6] = compound: Cc1nc(Nc2n[nH]c3c2CN(C(=O)N[C@H](CN(C)C)c2ccccc2)C3(C)C)c2sccc2n1
How it was run: as §1

dasatinib = compound: Cc1nc(Nc2ncc(C(=O)Nc3c(C)cccc3Cl)s2)cc(N2CCN(CCO)CC2)n1 [dasatinib]
How it was run: as §1

[7] = compound: Cc1ncc(-c2ccnc(Nc3ccc(S(C)(=O)=O)cc3)n2)n1C(C)C
How it was run: as §1

[8] = compound: Cn1cc(-c2ccc3c(c2)CCN3C(=O)Cc2cccc(C(F)(F)F)c2)c2c(N)ncnc21
How it was run: as §1

[9] = compound: Cn1cc(-c2ccc3nnc(C(F)(F)c4ccc5ncccc5c4)n3n2)cn1
How it was run: as §1

tipifarnib = compound: Cn1cncc1[C@@](N)(c1ccc(Cl)cc1)c1ccc2c(c1)c(-c1cccc(Cl)c1)cc(=O)n2C [tipifarnib]
How it was run: as §1

mubritinib = compound: FC(F)(F)c1ccc(/C=C/c2nc(COc3ccc(CCCCn4ccnn4)cc3)co2)cc1 [mubritinib]
How it was run: as §1

Chain of UniProt Q9NUQ2 (Q9NUQ2 whole entry, looked up): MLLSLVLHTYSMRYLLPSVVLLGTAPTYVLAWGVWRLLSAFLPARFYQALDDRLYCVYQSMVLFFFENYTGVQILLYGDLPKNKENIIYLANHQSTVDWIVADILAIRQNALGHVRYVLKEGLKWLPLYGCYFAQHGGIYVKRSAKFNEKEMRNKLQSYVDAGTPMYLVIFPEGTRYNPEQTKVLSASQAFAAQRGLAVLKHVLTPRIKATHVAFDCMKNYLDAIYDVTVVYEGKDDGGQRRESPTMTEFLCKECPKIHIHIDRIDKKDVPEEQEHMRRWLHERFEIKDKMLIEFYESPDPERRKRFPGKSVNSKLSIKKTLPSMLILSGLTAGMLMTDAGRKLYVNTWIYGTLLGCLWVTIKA
Chain of UniProt Q99798 (Q99798 whole entry, looked up): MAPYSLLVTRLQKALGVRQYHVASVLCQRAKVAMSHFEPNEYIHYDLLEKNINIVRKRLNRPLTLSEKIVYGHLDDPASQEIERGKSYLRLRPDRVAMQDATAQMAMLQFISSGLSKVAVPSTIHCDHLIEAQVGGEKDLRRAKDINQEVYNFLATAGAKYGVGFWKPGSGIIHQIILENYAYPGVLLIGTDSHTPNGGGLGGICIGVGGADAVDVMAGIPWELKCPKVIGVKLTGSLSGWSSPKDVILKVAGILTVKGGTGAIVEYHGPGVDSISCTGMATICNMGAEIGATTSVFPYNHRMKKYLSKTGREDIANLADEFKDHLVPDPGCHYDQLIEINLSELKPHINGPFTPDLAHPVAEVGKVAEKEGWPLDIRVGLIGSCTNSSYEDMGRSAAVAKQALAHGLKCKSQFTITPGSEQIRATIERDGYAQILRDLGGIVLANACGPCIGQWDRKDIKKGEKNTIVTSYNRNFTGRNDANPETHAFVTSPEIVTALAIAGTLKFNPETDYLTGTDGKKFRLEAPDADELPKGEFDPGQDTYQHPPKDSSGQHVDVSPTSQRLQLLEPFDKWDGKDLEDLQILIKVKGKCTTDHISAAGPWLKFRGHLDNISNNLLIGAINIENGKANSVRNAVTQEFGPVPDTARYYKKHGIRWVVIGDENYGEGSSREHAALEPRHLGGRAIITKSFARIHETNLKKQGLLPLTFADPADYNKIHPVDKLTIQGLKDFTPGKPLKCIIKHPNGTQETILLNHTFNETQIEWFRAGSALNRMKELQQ
Chain of UniProt Q9NX38 (Q9NX38 whole entry, looked up): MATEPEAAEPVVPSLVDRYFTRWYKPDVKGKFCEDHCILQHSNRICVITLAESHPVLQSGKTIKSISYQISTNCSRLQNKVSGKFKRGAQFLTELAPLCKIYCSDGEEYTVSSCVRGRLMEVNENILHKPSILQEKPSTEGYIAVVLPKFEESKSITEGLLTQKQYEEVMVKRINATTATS
Chain of UniProt P54709 (P54709 whole entry, looked up): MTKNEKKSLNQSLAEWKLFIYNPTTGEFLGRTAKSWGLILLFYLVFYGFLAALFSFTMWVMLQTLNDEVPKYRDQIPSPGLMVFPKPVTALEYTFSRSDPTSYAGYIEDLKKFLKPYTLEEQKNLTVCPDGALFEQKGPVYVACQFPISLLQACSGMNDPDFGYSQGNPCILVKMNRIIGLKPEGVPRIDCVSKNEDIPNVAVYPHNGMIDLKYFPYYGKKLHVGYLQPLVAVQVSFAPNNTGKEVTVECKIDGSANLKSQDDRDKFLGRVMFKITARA
Chain of UniProt Q9Y679 (Q9Y679 whole entry, looked up): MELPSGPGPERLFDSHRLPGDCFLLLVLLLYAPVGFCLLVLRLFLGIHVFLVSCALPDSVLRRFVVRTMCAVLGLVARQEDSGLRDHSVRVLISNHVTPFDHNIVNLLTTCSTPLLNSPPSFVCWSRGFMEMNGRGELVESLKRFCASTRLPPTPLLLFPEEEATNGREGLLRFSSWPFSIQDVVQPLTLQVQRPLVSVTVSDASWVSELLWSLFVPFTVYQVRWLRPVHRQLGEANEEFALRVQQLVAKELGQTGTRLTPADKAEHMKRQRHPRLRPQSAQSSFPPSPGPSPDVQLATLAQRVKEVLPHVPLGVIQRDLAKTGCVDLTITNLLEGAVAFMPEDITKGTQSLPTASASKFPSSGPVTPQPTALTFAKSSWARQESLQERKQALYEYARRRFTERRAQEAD
Chain of UniProt Q7Z569 (Q7Z569 whole entry, looked up): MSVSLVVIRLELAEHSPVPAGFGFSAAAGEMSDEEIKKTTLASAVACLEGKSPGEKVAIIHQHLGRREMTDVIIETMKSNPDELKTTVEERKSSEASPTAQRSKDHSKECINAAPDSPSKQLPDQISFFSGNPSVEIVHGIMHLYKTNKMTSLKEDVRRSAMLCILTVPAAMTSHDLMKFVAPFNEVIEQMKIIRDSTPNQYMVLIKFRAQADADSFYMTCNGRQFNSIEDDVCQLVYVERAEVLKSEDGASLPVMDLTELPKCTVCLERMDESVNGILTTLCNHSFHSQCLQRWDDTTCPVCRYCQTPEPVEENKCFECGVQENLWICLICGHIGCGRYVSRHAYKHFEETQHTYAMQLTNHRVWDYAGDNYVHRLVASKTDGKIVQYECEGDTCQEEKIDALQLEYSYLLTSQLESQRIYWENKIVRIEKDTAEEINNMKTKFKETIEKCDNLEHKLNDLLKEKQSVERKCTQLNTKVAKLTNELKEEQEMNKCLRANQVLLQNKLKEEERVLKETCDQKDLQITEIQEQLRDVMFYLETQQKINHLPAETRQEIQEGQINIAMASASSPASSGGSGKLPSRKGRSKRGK
Chain of UniProt P53367 (P53367 whole entry, looked up): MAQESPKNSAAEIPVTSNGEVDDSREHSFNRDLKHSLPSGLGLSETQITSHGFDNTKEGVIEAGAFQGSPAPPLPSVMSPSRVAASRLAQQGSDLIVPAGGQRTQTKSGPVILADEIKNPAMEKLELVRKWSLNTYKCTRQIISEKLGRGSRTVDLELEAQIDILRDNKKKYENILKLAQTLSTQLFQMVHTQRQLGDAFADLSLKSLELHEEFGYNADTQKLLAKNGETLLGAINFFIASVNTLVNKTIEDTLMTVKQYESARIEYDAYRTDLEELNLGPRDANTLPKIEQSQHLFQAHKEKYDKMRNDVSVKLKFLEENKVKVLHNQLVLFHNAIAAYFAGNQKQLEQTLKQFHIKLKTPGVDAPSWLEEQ
Chain of UniProt P31939 (P31939 whole entry, looked up): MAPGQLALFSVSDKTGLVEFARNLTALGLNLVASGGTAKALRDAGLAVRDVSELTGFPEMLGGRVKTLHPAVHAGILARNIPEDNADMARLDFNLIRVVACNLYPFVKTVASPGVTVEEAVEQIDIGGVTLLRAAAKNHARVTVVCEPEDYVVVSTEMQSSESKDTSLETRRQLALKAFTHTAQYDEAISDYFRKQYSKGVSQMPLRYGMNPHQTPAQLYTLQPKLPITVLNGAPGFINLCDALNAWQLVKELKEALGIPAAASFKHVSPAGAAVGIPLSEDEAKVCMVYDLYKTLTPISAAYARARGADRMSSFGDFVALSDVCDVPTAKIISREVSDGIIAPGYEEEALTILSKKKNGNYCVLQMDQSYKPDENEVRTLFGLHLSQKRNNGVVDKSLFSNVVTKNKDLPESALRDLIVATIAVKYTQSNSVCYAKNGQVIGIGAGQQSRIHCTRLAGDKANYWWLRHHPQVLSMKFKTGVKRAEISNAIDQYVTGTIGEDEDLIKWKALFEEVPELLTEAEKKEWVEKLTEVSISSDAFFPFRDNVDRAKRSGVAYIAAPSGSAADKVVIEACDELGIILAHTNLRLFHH
Chain of UniProt O95782 (O95782 whole entry, looked up): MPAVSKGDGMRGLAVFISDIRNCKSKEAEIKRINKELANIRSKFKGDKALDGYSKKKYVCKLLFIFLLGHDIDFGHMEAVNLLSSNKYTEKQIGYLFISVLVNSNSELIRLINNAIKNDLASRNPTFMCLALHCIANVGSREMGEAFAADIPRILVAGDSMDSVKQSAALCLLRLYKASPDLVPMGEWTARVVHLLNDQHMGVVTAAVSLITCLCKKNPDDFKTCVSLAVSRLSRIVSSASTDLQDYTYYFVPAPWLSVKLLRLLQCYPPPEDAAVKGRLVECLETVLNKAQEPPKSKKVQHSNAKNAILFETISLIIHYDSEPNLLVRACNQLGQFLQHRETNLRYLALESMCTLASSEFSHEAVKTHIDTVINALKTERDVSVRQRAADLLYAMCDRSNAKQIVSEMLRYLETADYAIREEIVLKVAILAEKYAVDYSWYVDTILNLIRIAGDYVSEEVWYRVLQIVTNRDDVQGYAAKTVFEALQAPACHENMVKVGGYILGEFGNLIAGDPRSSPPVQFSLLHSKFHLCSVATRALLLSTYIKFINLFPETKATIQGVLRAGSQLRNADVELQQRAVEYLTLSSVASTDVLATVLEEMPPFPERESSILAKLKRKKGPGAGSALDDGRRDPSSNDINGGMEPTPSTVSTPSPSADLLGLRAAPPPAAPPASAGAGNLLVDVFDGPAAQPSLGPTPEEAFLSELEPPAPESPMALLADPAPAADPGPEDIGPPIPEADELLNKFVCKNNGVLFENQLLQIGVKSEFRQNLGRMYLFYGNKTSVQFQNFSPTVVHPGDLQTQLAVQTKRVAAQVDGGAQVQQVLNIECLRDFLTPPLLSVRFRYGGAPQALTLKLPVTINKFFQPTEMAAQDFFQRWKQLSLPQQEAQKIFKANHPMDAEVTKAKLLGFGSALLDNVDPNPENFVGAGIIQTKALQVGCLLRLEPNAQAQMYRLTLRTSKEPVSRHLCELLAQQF
Chain of UniProt Q96GS6 (Q96GS6 whole entry, looked up): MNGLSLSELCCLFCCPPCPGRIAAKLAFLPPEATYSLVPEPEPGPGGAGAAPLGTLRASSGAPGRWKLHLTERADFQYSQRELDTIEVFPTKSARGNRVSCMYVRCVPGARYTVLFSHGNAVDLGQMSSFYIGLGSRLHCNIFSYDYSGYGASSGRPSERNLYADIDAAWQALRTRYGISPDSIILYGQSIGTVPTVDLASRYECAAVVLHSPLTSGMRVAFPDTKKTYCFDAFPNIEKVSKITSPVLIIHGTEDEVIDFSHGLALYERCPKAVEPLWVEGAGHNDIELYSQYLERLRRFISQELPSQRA

Target	log2 fold change [1]	log2 fold change (crizotinib)	log2 fold change [2]	log2 fold change [3]	log2 fold change (duvelisib)	log2 fold change (gandotinib)	log2 fold change (tozasertib)	log2 fold change [4]	log2 fold change (doramapimod)	log2 fold change (ispinesib)	log2 fold change (bafetinib)	log2 fold change [5]	log2 fold change (nilotinib)	log2 fold change [6]	log2 fold change (dasatinib)	log2 fold change [7]	log2 fold change [8]	log2 fold change [9]	log2 fold change (tipifarnib)	log2 fold change (mubritinib)
ARFIP1 (UniProt P53367)	0.833	-0.309	0.026	-0.061	0.161	-0.223	-0.065	0.014	0	-0.232	-0.198	0.077	-0.177	-0.148	-0.113	0.05	0.069	0.461 (active)	-0.115	-0.054
ARGLU1 (UniProt Q9NWB6)	-0.038	-0.008	-0.039	-0.344	-0.011	0.212	0.037	-0.027	0.047	0.242	0.165	-0.058	0.184	-1.13 (active)	0.146	-0.027	-0.046	-0.031	0.043	-0.057
ATP1B3 (UniProt P54709)	0.053	0.111	0.027	-0.152	0.028	-0.013	-0.019	-0.04	-0.042	0.165	0	-0.039	0.06	-0.003	0.027	0.021	0	-0.02	0.065	0.043
ABHD17A isoform 2 (UniProt Q96GS6)	-0.027	-0.135	-0.03	-0.015	-0.008	-0.283	-0.024	0.016	0.004	-0.129	-0.051	0.044	-0.054	0.047	-0.023	0.018	0.028	0.068	-0.042	0.061
ACO2 (UniProt Q99798)	0	-0.022	0.102	-0.085	0.03	-0.088	-0.024	0.078	-0.026	0.041	0.021	-0.025	-0.02	0.013	-0.118	-0.013	0.043	-0.016	-0.064	-0.522 (active)
AP2A1 (UniProt O95782)	-0.011	-0.127	-0.006	-0.237 (active)	-0.015	0.01	-0.126	0.02	0.039	0.081	0.052	0.024	-0.008	-0.008	0.045	-0.079	-0.007	-0.066	-0.051	-0.011
AUP1 (UniProt Q9Y679)	-0.032	-0.123	0.071	-0.015	-0.05	-0.181	-0.012	0.06	-0.033	-0.41 (active)	-0.023	0.11	-0.102	-0.055	-0.097	0.018	0.01	-0.03	-0.106	0.033
AIP (UniProt O00170)	0.031	0.039	0.075	-0.055	0.014	-0.058	0.064	0.038	-0.024	0.011	0.017	0.02	-0.062	-0.009	-0.144	0.056	0.031	0.012	-0.058	0.015
B4GALT1 (UniProt P15291)	-0.007	-0.479 (active)	-0.031	-0.124	0.035	0.161	0.014	0.049	0.071	-0.066	-0.062	0.009	0.066	-0.025	-0.083	0.021	-0.005	0.04	0.153	0.029
AGPAT5 (UniProt Q9NUQ2)	0.035	-0.117	0.151	-0.014	0.065	-0.09	0.002	-0.029	0.001	-0.145	-0.133	0.021	0.008	0.04	-0.058	-0.035	0.09	0.045	0.02	0.014
BRAP (UniProt Q7Z569)	0.027	-0.205	0.008	-0.01	-0.046	-0.024	0.072	0.093	0.081	-0.089	0.026	0.017	-0.087	-0.186	-0.097	-0.116	-0.067	-0.066	-0.04	0.056
ARAF (UniProt P10398)	0.012	-0.093	0.059	0.112	-0.009	0.039	-0.074	0.081	-0.035	-0.051	-0.015	0.01	-0.021	-0.236 (active)	-0.031	0.009	0.007	-0.003	0.144	-0.092
ABITRAM (UniProt Q9NX38)	0.055	0.012	0.1	-0.011	0.029	0.169	-0.012	0.079	0.006	0.108	0.016	0.116	-0.327	-0.146	-0.316	-0.442 (active)	-0.004	0.026	-0.031	0.046
ACSL4 (UniProt O60488)	0.02	-0.338 (active)	0.07	0.099	0.045	-0.089	0.032	0.151	0.01	-0.311 (active)	-0.021	-0.014	-0.027	-0.063	-0.222	0.087	0.05	0.115	-0.134	-0.078
ADPRHL2 (UniProt Q9NX46)	0.052	0.092	0.045	-0.072	0.17	0.07	-0.077	0.039	-0.017	0.303 (active)	0.201	0.029	0.013	0.164	-0.034	0.124	0.082	0.052	-0.159	0.349 (active)
ATIC (UniProt P31939)	0.108	0.092	0.101	-0.083	0.023	0.066	0.018	-0.015	-0.029	0.096	0.067	0.058	0.158	-0.033	0.022	-0.006	0.104	0.048	-0.047	0.206 (active)

Reference: the supplement of paper PMC10849652
